About 2,000 (36%) of roughly 5,500 compounds were called active. Not shown: some 18% with an inconclusive outcome. Cut-off read from the data, not from the text of the source: active = normalized growth mostly below about 0.91 (no sharp cut-off); inconclusive = no clear call, values can overlap the other calls; inactive = mostly above about 0.92. This is one part of the list.
Experiment: chemical genetic growth profiling, strain panel (AID 1159580);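 note: tested at 20 µM; growth read once vehicle control cultures reached saturation at 30 °C; 1 = growth at the plate median or of vehicle wells; lower values mean less growth of the strain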
Conditions: growth OD
[1] = S. cerevisiae deletion strains, locus YGR078C, strain PAC10, active compounds read low
[2] = S. cerevisiae deletion strains, locus YMR263W, strain SAP30, active compounds read low
[3] = S. cerevisiae deletion strains, locus YNL153C, strain GIM3, active compounds read low
[4] = S. cerevisiae deletion strains, locus YNL322C, strain KRE1, active compounds read low
[5] = S. cerevisiae deletion strains, locus YPL055C, strain LGE1, active compounds read low
[6] = S. cerevisiae deletion strains, locus YPL241C, strain CIN2, active compounds read low

Measured: normalized growth

CC1=C(C(=O)O)N2C(=O)[C@@H](NC(=O)C(N)C3=CCC=CC3)[C@H]2SC1 (stereo partly drawn)
inactive: S. cerevisiae deletion strains, locus YAL040C, strain CLN3, active compounds read low 1.02 | S. cerevisiae deletion strains, locus YDR363W, strain ESC2, active compounds read low 1.03 | S. cerevisiae deletion strains, locus YER002W, strain NOP16, active compounds read low 1.02 | [1] 1.01 | [2] 1.03 | [3] 1.01 | S. cerevisiae deletion strains, locus YNL175C, strain NOP13, active compounds read low 1.02 | S. cerevisiae deletion strains, locus YNL197C, strain WHI3, active compounds read low 1.03 | S. cerevisiae deletion strains, locus YNL224C, strain SQS1, active compounds read low 1.01 | [4] 1.03 | S. cerevisiae deletion strains, locus YOR083W, strain WHI5 (second series), active compounds read low 1.04 | [5] 1.02 | [6] 1.01

CN=C1CN(O)C(c2ccccc2)=c2cc(Cl)ccc2=N1
inactive: S. cerevisiae deletion strains, locus YAL013W, strain DEP1, active compounds read low 0.989 | S. cerevisiae deletion strains, locus YBR021W, strain FUR4, active compounds read low 1.06 | S. cerevisiae deletion strains, locus YBR229C, strain ROT2, active compounds read low 0.969 | S. cerevisiae deletion strains, locus YCL029C, strain bik1, active compounds read low 0.981 | S. cerevisiae deletion strains, locus YDL035C, strain GPR1, active compounds read low 1.01 | S. cerevisiae deletion strains, locus YDL074C, strain BRE1, active compounds read low 0.965 | S. cerevisiae deletion strains, locus YDL101C, strain DUN1, active compounds read low 0.974 | S. cerevisiae deletion strains, locus YDL134C, strain PPH21, active compounds read low 0.983 | S. cerevisiae deletion strains, locus YDL185W, strain tfp1, active compounds read low 0.946 | S. cerevisiae deletion strains, locus YDL192W, strain arf1, active compounds read low 0.983 | S. cerevisiae deletion strains, locus YDR101C, strain arx1, active compounds read low 1.01 | S. cerevisiae deletion strains, locus YDR150W, strain NUM1, active compounds read low 0.971 | S. cerevisiae deletion strains, locus YDR162C, strain NBP2, active compounds read low 0.94 | S. cerevisiae deletion strains, locus YDR318W, strain mcm21, active compounds read low 1.01 | S. cerevisiae deletion strains, locus YDR388W, active compounds read low 0.983 | S. cerevisiae deletion strains, locus YDR502C, strain sam2, active compounds read low 0.971 | S. cerevisiae deletion strains, locus YEL061C, strain CIN8, active compounds read low 0.985 | S. cerevisiae deletion strains, locus YER110C, active compounds read low 0.985 | S. cerevisiae deletion strains, locus YER155C, strain BEM2, active compounds read low 0.997 | S. cerevisiae deletion strains, locus YER167W, strain BCK2, active compounds read low 1 | S. cerevisiae deletion strains, locus YGL078C, strain dbp3, active compounds read low 0.975 | S. cerevisiae deletion strains, locus YGL086W, strain mad1, active compounds read low 1 | S. cerevisiae deletion strains, locus YGL248W, strain PDE1, active compounds read low 0.978 | [1] 0.978 | S. cerevisiae deletion strains, locus YGR135W, strain pre9, active compounds read low 0.955 | S. cerevisiae deletion strains, locus YGR229C, strain SMI1, active compounds read low 0.993 | S. cerevisiae deletion strains, locus YGR252W, strain gcn5, active compounds read low 1.06 | S. cerevisiae deletion strains, locus YHR030C, strain SLT2, active compounds read low 1 | S. cerevisiae deletion strains, locus YHR079C, strain IRE1 (second series), active compounds read low 0.991 | S. cerevisiae deletion strains, locus YHR094C, strain hxt1, active compounds read low 0.987 | S. cerevisiae deletion strains, locus YHR129C, strain ARP1, active compounds read low 0.992 | S. cerevisiae deletion strains, locus YHR200W, strain rpn10, active compounds read low 0.983 | S. cerevisiae deletion strains, locus YIL066C, strain RNR3, active compounds read low 0.97 | S. cerevisiae deletion strains, locus YIL073C, strain SPO22, active compounds read low 1.02 | S. cerevisiae deletion strains, locus YIL125W, strain kgd1, active compounds read low 0.978 | S. cerevisiae deletion strains, locus YIR030C, strain dcg1, active compounds read low 0.985 | S. cerevisiae deletion strains, locus YJL095W, strain BCK1, active compounds read low 0.981 | S. cerevisiae deletion strains, locus YJL134W, strain LCB3, active compounds read low 0.997 | S. cerevisiae deletion strains, locus YJL168C, strain set2, active compounds read low 0.984 | S. cerevisiae deletion strains, locus YJL187C, strain SWE1 (second series), active compounds read low 0.959 | S. cerevisiae deletion strains, locus YJR043C, strain POL32, active compounds read low 1.03 | S. cerevisiae deletion strains, locus YJR075W, strain HOC1, active compounds read low 0.988 | S. cerevisiae deletion strains, locus YKL009W, strain mrt4, active compounds read low 0.982 | S. cerevisiae deletion strains, locus YKL068W, active compounds read low 0.988 | S. cerevisiae deletion strains, locus YKL085W, strain MDH1 (second series), active compounds read low 0.978 | S. cerevisiae deletion strains, locus YKL085W, strain MDH1, active compounds read low 0.978 | S. cerevisiae deletion strains, locus YKL190W, strain CNB1, active compounds read low 0.979 | S. cerevisiae deletion strains, locus YKR001C, strain vps1, active compounds read low 0.998 | S. cerevisiae deletion strains, locus YLR039C, strain RIC1, active compounds read low 0.973 | S. cerevisiae deletion strains, locus YLR058C, strain SHM2, active compounds read low 0.983 | S. cerevisiae deletion strains, locus YLR102C, strain apc9, active compounds read low 0.976 | S. cerevisiae deletion strains, locus YLR262C, strain YPT6, active compounds read low 0.969 | S. cerevisiae deletion strains, locus YLR268W, strain sec22, active compounds read low 0.991 | S. cerevisiae deletion strains, locus YLR330W, strain CHS5, active compounds read low 0.998 | S. cerevisiae deletion strains, locus YLR342W, strain FKS1 (second series), active compounds read low 1.06 | S. cerevisiae deletion strains, locus YLR371W, strain rom2, active compounds read low 0.969 | S. cerevisiae deletion strains, locus YLR418C, strain cdc73, active compounds read low 0.951 | S. cerevisiae deletion strains, locus YML016C, strain PPZ1, active compounds read low 0.988 | S. cerevisiae deletion strains, locus YML032C, strain rad52, active compounds read low 0.989 | S. cerevisiae deletion strains, locus YML124C, strain tub3, active compounds read low 0.984 | S. cerevisiae deletion strains, locus YMR078C, strain ctf18, active compounds read low 0.98 | [2] 0.957 | S. cerevisiae deletion strains, locus YMR307W, strain GAS1, active compounds read low 1.06 | S. cerevisiae deletion strains, locus YNL067W, strain RPL9B, active compounds read low 0.974 | S. cerevisiae deletion strains, locus YNL128W, strain TEP1, active compounds read low 0.966 | [3] 0.962 | S. cerevisiae deletion strains, locus YNL233W, strain BNI4, active compounds read low 0.98 | S. cerevisiae deletion strains, locus YNL250W, strain rad50, active compounds read low 0.981 | S. cerevisiae deletion strains, locus YNL271C, strain bni1, active compounds read low 0.985 | S. cerevisiae deletion strains, locus YNL298W, strain CLA4, active compounds read low 0.977 | S. cerevisiae deletion strains, locus YNL307C, strain MCK1, active compounds read low 0.999 | [4] 0.987 | S. cerevisiae deletion strains, locus YNR052C, strain pop2, active compounds read low 0.985 | S. cerevisiae deletion strains, locus YOL006C, strain TOP1, active compounds read low 0.949 | S. cerevisiae deletion strains, locus YOL012C, strain htz1 0.854 | S. cerevisiae deletion strains, locus YOL147C, strain pex11, active compounds read low 0.995 | S. cerevisiae deletion strains, locus YOR061W, strain CKA2, active compounds read low 0.969 | S. cerevisiae deletion strains, locus YOR069W, strain VPS5, active compounds read low 1 | S. cerevisiae deletion strains, locus YOR136W, strain idh2, active compounds read low 0.988 | S. cerevisiae deletion strains, locus YOR144C, strain elg1, active compounds read low 0.984 | S. cerevisiae deletion strains, locus YOR184W, strain ser1, active compounds read low 1.01 | S. cerevisiae deletion strains, locus YOR316C, strain cot1, active compounds read low 0.975 | [5] 0.934 | [6] 0.99 | S. cerevisiae deletion strains, locus YPR119W, strain clb2, active compounds read low 0.989 | S. cerevisiae deletion strains, locus YPR141C, strain kar3, active compounds read low 0.962 | S. cerevisiae deletion strains, locus YPR163C, strain tif3, active compounds read low 0.988 | S. cerevisiae deletion strains, locus YPR167C, strain met16, active compounds read low 0.983 | S. cerevisiae deletion strains, strain wtn01, active compounds read low 0.984 | S. cerevisiae strains, strain wild type, active compounds read low 0.994

— PubChem BioAssay AID1159580 (chemical genetic matrix, 2015)
